The text below walks through data of the supplement of paper PMC7726561.

In all, about 1,100 sequences were measured (“thermal melting temperature (Tm) of peptide-HLA complex”: median about 58, lowest 2% from about 42 on). Shown is part of a subset that was picked to be rich in the lowest values.
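Note: lysates heated 10 min at 37–73 °C, complexes pulled down with pan-HLA I antibody, peptide signal by DIA-MS relative to 37 °C, Tm where half the complex is unfolded.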

For this test, the target named is HLA-A*02:01. In words: thermal melting temperature (Tm) of peptide-HLA complex; higher = more thermostable pHLA complex. The conditions noted are these: C1R-A*02:01.
On to GLDPNKPPEL, for which the thermal melting temperature came to 61 °C. As to ILEEKGLSQV, the thermal melting temperature stood at 59.1 °C.

FLDHIIASV yielded a thermal melting temperature of 61.4 °C. Turning to SMSADVPLV, the thermal melting temperature was determined as 61.3 °C. As for VLLKARLVPA, the thermal melting temperature was determined as 59.7 °C.

ALLDRIVSV: the thermal melting temperature worked out at 64.2 °C. Next, VVWGTVIRV: 58.5 °C; LLAEDDELHL: 44.2 °C.

Sequence RQIEYYFSV displayed a thermal melting temperature of 61.3 °C. In turn, SLAGGLDDMKA came in with a thermal melting temperature of 45.1 °C. The sequence SIHDVTFQV registered a thermal melting temperature of 57.4 °C. VTTDIQVKV yielded a thermal melting temperature of 47.3 °C.

Consider FVMETFVHL, for which the thermal melting temperature was determined as 57 °C.

TLLTFFHEL: the thermal melting temperature stood at 57.4 °C. With FLMKNSDLYGA, the thermal melting temperature turned out to be 58.4 °C.

In turn, SLMDPNKFLLL yielded a thermal melting temperature of 55.1 °C. On to KVLGIVVGV, for which the thermal melting temperature worked out at 61 °C. WLIEDGKVVTV: the thermal melting temperature came out at 58.3 °C. IIMLEALERV: the thermal melting temperature came out at 46.6 °C.

In turn, VLDEEIAKA yielded a thermal melting temperature of 40.7 °C. Sequence HLFETISQA showed a thermal melting temperature of 54.9 °C. Regarding SLDAKEIYL, the thermal melting temperature came out at 50.5 °C. As to SLLNPPETLNL, the thermal melting temperature stood at 54.9 °C.

Turning to SLQEEIAKL, the thermal melting temperature amounted to 53.4 °C. TLFPVRLLV returned a thermal melting temperature of 55.8 °C. Next, SLDPHAQVAV: 48.9 °C; FILPHISTA: 55.7 °C. Next, YLSPDLSKV: 61.9 °C; KLNATNIEL: 51.5 °C. In turn, ILTEAIKAA returned a thermal melting temperature of 59.3 °C. Sequence LLSDVRFVL returned a thermal melting temperature of 54.8 °C. Next, VLMTQQPRPVL: 48.8 °C; SQTFVNPHV: 57.8 °C; NQIEDNDDFQL: 42 °C.

VLADALKSI came in with a thermal melting temperature of 58.9 °C. With LLRDGIELV, the thermal melting temperature is 57.8 °C.

Consider KLTENLVAL, for which the thermal melting temperature stood at 59 °C.

ILDAGGHNVTI returned a thermal melting temperature of 54.5 °C.

Sequence LMGPVVHEV had a thermal melting temperature of 46.4 °C. Take ILLEHGADPNL: the thermal melting temperature came to 51.4 °C. Sequence ALSKEGIVAL returned a thermal melting temperature of 59.5 °C. Next, FLDITNPKA: 58.3 °C. YLHDQNPDAAL showed a thermal melting temperature of 59 °C.

Regarding YLTAFTKNL, the thermal melting temperature is 60.8 °C. In turn, GLVDKLQAL had a thermal melting temperature of 55.6 °C. FLNKEITSV came in with a thermal melting temperature of 59.6 °C. Next, ALADFAELLRA: 62 °C; KIIEYSVYL: 59.5 °C; KLMDPGSLPPL: 57.3 °C. VMFGGKQVVV: the thermal melting temperature was 57.5 °C. The sequence ALLSGLREA had a thermal melting temperature of 62.6 °C. The sequence ALDRDNFEL yielded a thermal melting temperature of 47.8 °C. The same measure for QLQGYLRSV: 57.7 °C.

For the sequence GLPRFGIEMV, the thermal melting temperature is 60.1 °C. As for KLFNEFIQL, the thermal melting temperature was 57.8 °C. Take SILSEVQQA: the thermal melting temperature came out at 53.3 °C.
